Assay results taken from PubChem BioAssay AID504810 (National Center for Advancing Translational Sciences (NCATS), 2011).
In all, about 330,000 compounds went through this assay and about 670 (0.2%) were called active. This is one part of a sample in which actives are shown more often than they occur. Values without a mark were called inactive.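 The calls were made as follows: active = activity change below a set negative limit, meaning inhibition stronger than a set level (cut at about -70% in these data); inconclusive = activity change between two set negative limits; inactive = the rest.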
% is scaled to controls: 0 for no effect and ±100 for the full control effect.

The molecules below were run against Thyrotropin receptor (Homo sapiens) (UniProt P16473) (assay: Antagonists of the Thyroid Stimulating Hormone Receptor: HTS campaign). Details: TSHR-expressing cells, TSH-stimulated cAMP HTRF, 2 h; at 11.5 µM; stronger effect = lower value.
Thyrotropin receptor (Homo sapiens), sequence (P16473 whole entry, looked up): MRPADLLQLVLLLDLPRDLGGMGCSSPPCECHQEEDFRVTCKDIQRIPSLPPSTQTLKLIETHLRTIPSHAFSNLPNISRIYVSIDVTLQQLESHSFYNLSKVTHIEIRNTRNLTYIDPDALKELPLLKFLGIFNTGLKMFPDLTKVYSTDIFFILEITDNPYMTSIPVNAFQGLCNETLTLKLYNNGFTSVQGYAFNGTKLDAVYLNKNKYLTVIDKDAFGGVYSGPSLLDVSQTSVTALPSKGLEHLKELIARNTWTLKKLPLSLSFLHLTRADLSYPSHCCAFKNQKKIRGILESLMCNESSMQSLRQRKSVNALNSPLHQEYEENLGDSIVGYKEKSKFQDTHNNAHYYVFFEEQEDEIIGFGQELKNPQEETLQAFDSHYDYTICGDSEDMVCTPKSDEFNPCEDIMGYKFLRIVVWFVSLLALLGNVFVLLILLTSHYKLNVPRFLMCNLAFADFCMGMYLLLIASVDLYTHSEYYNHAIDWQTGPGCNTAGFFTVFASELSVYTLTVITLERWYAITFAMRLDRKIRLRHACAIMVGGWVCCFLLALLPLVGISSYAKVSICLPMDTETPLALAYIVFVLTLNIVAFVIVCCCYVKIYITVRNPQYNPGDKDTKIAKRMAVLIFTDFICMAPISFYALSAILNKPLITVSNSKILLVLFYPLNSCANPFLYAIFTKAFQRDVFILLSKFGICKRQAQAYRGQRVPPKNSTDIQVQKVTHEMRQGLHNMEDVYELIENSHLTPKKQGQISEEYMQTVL
Procedure, shortened: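 Cell-based HTRF cAMP assay; TSHR cells + compound, TSH EC80 (4nM final), 2 h, 37 deg C. Lysis with anti-cAMP cryptate and cAMP-d2, 30 min RT, read 665/620 nm.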
`CC(NC(=O)CNC(=O)Cc1cccc2ccccc12)c1ccc(S(N)(=O)=O)cc1` (stereo not given) showed an activity change, negative = inhibition of -28.1%.
Molecule `COc1cccc(CNS(=O)(=O)c2ccc3c(c2)CC(C)N3C(C)=O)c1` (stereo not given) has an activity change, negative = inhibition of -6.62%.
With `Cc1cc(C)n2nc(C(=O)OC(C)C(=O)c3cc(C)c(C)cc3C)nc2n1` (stereo not given) the activity change, negative = inhibition was 23.5%.
`NC(=O)c1ccc(Nc2ccc3nonc3c2[N+](=O)[O-])cc1` gave an activity change, negative = inhibition of 27.6%.
`O=[N+]([O-])c1cc(Br)c(O)c(/C=N/Nc2nc3ccccc3s2)c1` was tested, and the activity change, negative = inhibition was -87.3% (active).
Work on `COc1ccc(CCNC(=O)C2CC3Cn4c(nc5cc(C)c(C)cc54)C3N2C)cc1` (stereo not given) yielded an activity change, negative = inhibition of -1.1%.
`CCOCCCNC(=O)C(NC(=O)c1ccc(=O)[nH]c1)c1ccc(C)cc1` (stereo not given) showed an activity change, negative = inhibition of -1.24%.
With `CC(=O)Oc1ccccc1C(=O)Nc1ncc([N+](=O)[O-])s1` the activity change, negative = inhibition was -80.5% (active).
For `Cc1c(NC(=O)Nc2ccccc2Cl)sc(=S)n1C`, the activity change, negative = inhibition was 46.2%.
For `CC(C)C[C@H](NC(=O)[C@H](O)[C@H](N)Cc1ccccc1)C(=O)O`, the activity change, negative = inhibition was -6.27%.
Molecule `Cn1nccc1C(=O)NC1CCCc2c1cnn2-c1ccc(F)cc1F` (stereo not given) has an activity change, negative = inhibition of -37.7%.
With `CN(C)c1cc2c(Nc3ccc4c(cnn4Cc4ccccc4)c3)ncnc2cn1` the activity change, negative = inhibition was -17.2%.
With `COC(=O)c1ccc(S(=O)(=O)N2CCC(c3nc4ccccc4o3)CC2)cc1` the activity change, negative = inhibition was -1%.
Work on `CC1(C)NC(=O)N(CC(=O)N2CCN(S(=O)(=O)c3ccccc3F)CC2)C1=O` yielded an activity change, negative = inhibition of 1.38%.
In the case of `Cc1ccccc1CN1C[C@@H]2C[C@@H](c3cn(C)nc3-c3ccccc3)N3CCC[C@@]23C1=O`, the activity change, negative = inhibition is reported as 2.86%.
`COc1cc(OC)c(S(=O)(=O)Nc2ccccc2C(=O)O)cc1S(=O)(=O)Nc1ccccc1C(=O)O` was tested, and the activity change, negative = inhibition was -2.52%.
For `Cc1cc(C(=O)NC2CCCc3c2cnn3-c2cccc(C)c2C)c(C)o1` (stereo not given), the activity change, negative = inhibition was -79.3% (active).
For `CCN(c1ccccc1)S(=O)(=O)c1cc(C(=O)NCc2ccccn2)ccc1C`, the activity change, negative = inhibition was 0.209%.
`CCOc1ccc(C(CC(=O)O)NC(=O)C23CC4CC(CC(C4)C2)C3)cc1OC` (stereo not given) gave an activity change, negative = inhibition of -4.83%.
`CCOC(=O)[C@H]1[C@H]2COc3ccc(C)cc3[C@@H]2N2C(=O)CN(Cc3ccc(F)cc3)C(=O)[C@@]12C` showed an activity change, negative = inhibition of -7.74%.
For `CN(CC(=O)Nc1cccc(F)c1)C(=O)C1CC(=O)N(CCc2ccccc2)C1` (stereo not given), the activity change, negative = inhibition was 8.3%.
Molecule `COc1cccc(NC(=O)C2CCCN(c3ncnc4c3nc3n4CCCCC3)C2)c1` (stereo not given) has an activity change, negative = inhibition of -12.1%.
Work on `CNC(=S)N1CCC(NC(=O)C(Cc2ccc(F)cc2)NC(C)=O)CC1` (stereo not given) yielded an activity change, negative = inhibition of -6.46%.
`O=C(CCSCCc1ccccn1)Nc1nccs1` was tested, and the activity change, negative = inhibition was -1.45%.
In the case of `COc1ccc(S(=O)(=O)n2cnc3ccccc32)c(C)c1`, the activity change, negative = inhibition is reported as -81.3% (active).
`COc1ccc(NC(=O)CN2C(=O)COc3ccc(S(=O)(=O)N4CCOCC4)cc32)cc1` was tested, and the activity change, negative = inhibition was -2.02%.
For `CC(=O)N1c2ccc(S(=O)(=O)N(C)CC(=O)N(C)Cc3ccccc3)cc2CC1C` (stereo not given), the activity change, negative = inhibition was -99.1% (active).
`COc1cc(C2NC(=O)NC(c3ccccc3)=C2C(C)=O)c(Br)cc1OCC(N)=O` (stereo not given) gave an activity change, negative = inhibition of -8.27%.
In the case of `CCN(/N=C/c1ccc(N(C)C)cc1)c1nc2ccccc2[nH]1`, the activity change, negative = inhibition is reported as -6.71%.
`CCCCCCCCc1c(O)nc(-n2[nH]c(C)c(CCO)c2=O)[nH]c1=O` was tested, and the activity change, negative = inhibition was 7.75%.
`Cc1ccnc(NS(=O)(=O)c2ccc(NC(=O)c3oc4ccccc4c3C)cc2)n1` was tested, and the activity change, negative = inhibition was -4.53%.
In the case of `O=C(Nc1ccc(C(=O)NCc2ccccc2Cl)cc1)C1=CSCCO1`, the activity change, negative = inhibition is reported as -135% (active).
`C=CCc1ccccc1OCC(O)CN1CCN(CCO)CC1` (stereo not given) gave an activity change, negative = inhibition of 3.81%.
Molecule `C/C(=N\NC(=O)c1cc(-c2ccc(O)cc2)nc2ccccc12)c1cccnc1` has an activity change, negative = inhibition of 0.505%.
With `O=C(CO/N=C/c1ccc(OC(F)F)cc1)NCc1ccc(F)cc1` the activity change, negative = inhibition was -73.2% (active).
Molecule `Cc1ccccc1NC(=O)CSc1nc2ccc(Nc3nc(N4CCOCC4)nc(N4CCOCC4)n3)cc2s1` has an activity change, negative = inhibition of -6.48%.
`COc1cc([N+](=O)[O-])cc([N+](=O)[O-])c1NC(=O)N1CCOCC1` gave an activity change, negative = inhibition of -0.913%.
`C/C(CCC(=O)OC[C@H]1O[C@H](C#Cc2ccccc2)C=C[C@@H]1Oc1ccc(C)cc1)=N\OC[C@@H](O)[C@H]1O[C@@H]2OC(C)(C)O[C@@H]2[C@H]1O` was tested, and the activity change, negative = inhibition was -3.15%.
`O=[N+]([O-])c1c(NCCO)cc(Sc2nc3ccccc3s2)c2nonc12` was tested, and the activity change, negative = inhibition was -94.3% (active).
`NC1CCN(O)C1=O` (stereo not given) gave an activity change, negative = inhibition of 5.61%.
`O=c1cc(-c2ccccc2)[nH]c2nc(Cl)ccc12` showed an activity change, negative = inhibition of -13.7%.
Molecule `Cc1ccc(CN2CCNC(=O)C2CC(=O)NCc2csc(C(C)C)n2)cc1` (stereo not given) has an activity change, negative = inhibition of 12.6%.
`CN(c1ccccc1)S(=O)(=O)c1cc(C(=O)OCC(=O)N2CCN(C(=O)c3ccco3)CC2)ccc1Cl` was tested, and the activity change, negative = inhibition was -10.1%.
Work on `Cc1cc2occ(CC(=O)NNC(=O)c3ccccc3F)c2cc1C` yielded an activity change, negative = inhibition of 3.48%.
`O=P(O)(CN1CCCCCC1)C1Cc2ccccc2C1` gave an activity change, negative = inhibition of 34.6%.
Work on `OCC(O)CN(c1ccccc1)c1ccccc1` (stereo not given) yielded an activity change, negative = inhibition of 3.75%.
`CC(NC(=O)Cn1cc(C(F)(F)F)cc(Cl)c1=O)c1ccccc1` (stereo not given) was tested, and the activity change, negative = inhibition was 7.91%.
`O=C(O)CCn1cc(/C=C/C(=O)c2ccc(Cl)cc2)c(-c2cccc(Br)c2)n1` gave an activity change, negative = inhibition of -11.6%.
Molecule `COCCn1c(Cc2cccn2C)nnc1SCC(=O)Nc1nccs1` has an activity change, negative = inhibition of 4.54%.
For `CCOCCCNC(=O)C(NC(=O)c1ccc(=O)[nH]c1)c1ccc(Cl)cc1` (stereo not given), the activity change, negative = inhibition was -71.3% (active).
With `CC(Oc1ccccc1)C(=O)NN1Cc2ccccc2C1=N` (stereo not given) the activity change, negative = inhibition was 8.16%.
`CS(=O)(=O)N(CC(=O)Nc1ccc(Cl)c(Cl)c1)C1CCCCC1` gave an activity change, negative = inhibition of 15.8%.
`Cc1occc1-c1nnc(SCC(=O)NC2CCCCC2)o1` was tested, and the activity change, negative = inhibition was -3.93%.
With `CC1(c2ccc3ccccc3c2)NC(=O)N(CC(N)=O)C1=O` (stereo not given) the activity change, negative = inhibition was -6.17%.
With `COc1cccc(CNC(=O)c2nnn(CC(=O)Nc3cc(Cl)ccc3C)c2N)c1` the activity change, negative = inhibition was -74.4% (active).
Work on `COc1ccc(CCNCc2c(-c3ccccc3)n(C)c3ccccc23)cc1` yielded an activity change, negative = inhibition of 5.27%.
In the case of `Cn1nccc1C(=O)NC1CCCc2c1cnn2-c1ccccc1F` (stereo not given), the activity change, negative = inhibition is reported as -36.6%.
`Cc1sc2ncn(CC(=O)NCCCC(=O)N(C)Cc3ccccc3)c(=O)c2c1C` was tested, and the activity change, negative = inhibition was 3.25%.
`O=C(CCN1C(=O)C2C3CCC(C3)C2C1=O)Nc1ccc(Cl)cc1Cl` (stereo not given) was tested, and the activity change, negative = inhibition was 1.9%.
Work on `COc1cccc(CCNC(=O)COc2cccc3c2OC(C)(C)C3)c1` yielded an activity change, negative = inhibition of -10.3%.
`Cc1cccc(N2CCC(NCc3c(C(=O)N4CCCCC4)nc4c(C)cccn34)CC2)c1` was tested, and the activity change, negative = inhibition was 4.5%.
Work on `CC1CCCCC1NC(=O)CO/N=C/c1ccc(OC(F)F)cc1` (stereo not given) yielded an activity change, negative = inhibition of -11.3%.
`CC(C)Cc1nn2c(=O)cc(O)nc2s1` gave an activity change, negative = inhibition of 2.07%.
`COC(=O)c1ccc(COC(=O)c2c(C)nn(Cc3ccccc3Cl)c2Cl)o1` showed an activity change, negative = inhibition of -21.4%.
`CCCn1c(=O)c2[nH]c(-c3ccc(OCC(=O)NCCN)cc3)nc2n(CCC)c1=O` showed an activity change, negative = inhibition of 26.4%.
